Insulin prom inh = TRM-6 insulin promoter activity inhibition; TRM-6 cells (human fetal islet line), insulin promoter-eGFP reporter, imaging; reporter expression induced with tamoxifen; inhibition, % at 2 µM; 130,000 tested, 0.9% active; AID 1273;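 active means inhibition above the mean plus 3 SD, with well images judged a real hit on visual review, cut at about 60% in these data, passing the limit was not always enough; inconclusive means inhibition over the cutoff but images rejected on review; inactive means inhibition not above the cutoff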
Ins promoter up = MIN6 insulin promoter up-regulation. MIN6 insulin promoter-GFP reporter, high-content imaging; stronger effect = higher value. z-score at 5 µM. 190,000 tested, 0.3% active. AID 1625;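 active means z-score above 3 at 5 µM with at least 500 cells counted in the well; inconclusive means wells under 500 cells, flagged as cytotoxic or low count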
L major viab = Leishmania major promastigote growth inhibition; inhibition, % at 10 µM; 200,000 tested, 9% active; Leishmania major promastigotes, resazurin fluorescence viability; in the data active means inhibition above about 50%;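 further: promastigotes grown with compound for 44 hours at 28 °C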
Autophagy HCS = autophagy modulation, high-content screen; MEF GFP-LC3 puncta imaging; test concentration mostly 10 µM; calls only at 10 µM (by protocol); 190,000 tested, 0.98% active;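 active means percentage of spot-positive cells more than 3 SD above its plate mean, without a fluorescence outlier flag or 80% toxicity; inconclusive means no clear call, values can overlap the other calls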
WT yeast gro inh = growth inhibition of WT yeast, mitochondrial fusion screen; mitochondrial fusion phenotypic screen, WT strain; inhibition, % at 10 µM; 190,000 tested, 2.1% active; AID 1362; in the data active means inhibition above about 58%; tested in S. cerevisiae
Numbers stand for hits; i = inactive; ? = inconclusive; nt = no result given; + = active, no number. An excerpt weighted towards active compounds, which were near 11% of everything screened.

SMILES	Insulin prom inh	Ins promoter up	L major viab	Autophagy HCS	WT yeast gro inh
Cn1c(=O)[nH]c(=O)c2c1nc(N1CCOCC1)n2CCSc1nnnn1-c1ccccc1	nt	i	nt	nt	nt
O=C(c1csc(Nc2cccc3ccccc23)n1)N1CCCC1	nt	i	nt	nt	nt
Cc1cccc2[nH]c(CN(C)Cc3nc(CC4CC4)no3)nc12	nt	nt	i	i	i
O=C(N/N=C/c1cccs1)/C(=C/c1ccccc1)NC(=O)c1ccccc1	i	i	i	i	i
CC(C)Cn1c(N)c(C(=O)COC(=O)c2cc(C3CC3)nc3ccccc23)c(=O)n(C)c1=O	i	i	57	i	i
O=C(Nc1ccc(Br)cn1)c1cccc2c1-c1ccccc1C2=O	nt	nt	i	i	i
CCCn1cnc2c(=S)nc(N)[nH]c21	nt	i	nt	nt	nt
CCOC(=O)C1CCC(CN(Cc2ccccc2)S(=O)(=O)c2ccc([N+](=O)[O-])cc2)CC1 (stereo not given)	nt	i	i	i	71.5
N#Cc1ccccc1NC(=O)Nc1ccccc1	nt	i	i	i	i
Cc1cccc(-n2ncc3c(N4CC(C)CC(C)C4)ncnc32)c1 (stereo not given)	nt	i	i	i	78
CCOCc1c(C(=O)OCC(=O)/C(C#N)=C(\C)N)oc2ccccc12	nt	i	i	i	i
O=C(OCn1nnc2ccccc2c1=O)c1cc(-c2ccccc2)nc2ccccc12	i	i	i	i	i
CCOc1ccccc1N1CCN(Cc2c(C)n(C)n(-c3ccccc3)c2=O)CC1	nt	i	i	i	i
CC1(C)C2CC=C(/C=N/NC(=O)C(N)=O)C1C2 (stereo not given)	nt	i	nt	nt	nt
CCC1CSC(Nc2ccc(C(=O)/C=C/c3ccc(Br)cc3)cc2)=N1 (stereo not given)	i	i	98	i	i
O=C(Nc1ccc2oc(=O)ccc2c1)c1cc2ccccc2o1	i	i	i	i	i
CCN(CC)c1ccc(/C=N/NC(=O)c2cccc(S(=O)(=O)N3CCOCC3)c2)cc1	i	i	73	i	i
O=C(NC1CC1)C1=C[C@H](c2csc3ccccc23)C[C@H](OCCCCO)O1	nt	i	85	i	i
O=C(C(Cc1ccccc1)N1C(=O)c2ccccc2C1=O)N1c2ccccc2CCc2ccccc21 (stereo not given)	i	i	57	i	i
O=C(COc1ccccc1)NCC(=O)N/N=C/c1ccc(O)cc1O	nt	i	nt	nt	nt
Oc1ccc(/C=N/Nc2ccc3ccccc3c2)c(O)c1	i	i	85	i	i
COc1cc(/C=N/NC(=O)c2cccc([N+](=O)[O-])c2)ccc1OCc1ccccc1	i	nt	i	i	i
CCN(CC)S(=O)(=O)c1cccc(NC(=O)Nc2cccc(C(F)(F)F)c2)c1	i	i	100.5	i	i
CN(C)CC/C=C1/c2ccccc2Sc2c(O)cc(Cl)cc21	i	nt	98	i	i
CCOC(=O)Cc1csc(NC(=O)CSc2nnc(-c3ccc(NS(=O)(=O)CC)cc3)o2)n1	i	nt	i	i	nt
SMILES	Insulin prom inh	Ins promoter up	L major viab	Autophagy HCS	WT yeast gro inh
CCc1ccc(CN(C)C(=O)CC2C(=O)NCCN2Cc2ccoc2)cc1 (stereo not given)	nt	i	i	i	i
CC(=O)N1CCc2c(sc(NC(=O)c3ccc(S(=O)(=O)N(C)C)cc3)c2C#N)C1	nt	nt	i	nt	i
CCCn1c(CCc2ccccc2)nnc1SCC(=O)N1CCOCC1	78	i	i	i	i
CN1C(=O)CSc2ccc(NC(=O)N3CCN(c4ccccn4)CC3)cc21	nt	i	i	i	i
CNCCCOc1ccc(Cl)cc1C(C)(C)C	i	i	99	i	i
CCOc1ccc(N(CC(=O)NCc2cccc(OC)c2)S(=O)(=O)c2c(C)noc2C)cc1	i	i	i	i	i
Cc1ccc(C(=O)Nc2cc(C(F)(F)F)ccc2N2CCCCC2)cc1[N+](=O)[O-]	i	i	i	i	i
COC(=O)c1ccc(-n2c(C)cc(C(=O)CCl)c2C)cc1	i	i	100.6	i	i
COc1cc(C(=O)OCC(=O)Nc2ccc(C(C)=O)cc2)ccc1OCC(=O)N1CCOCC1	i	i	66	i	i
COc1cc(/C=C/c2ccc(O)cc2)cc(OC)c1	nt	i	nt	nt	58
COC(=O)c1cc(OC)c(OC)cc1NCC(=O)Nc1cccc(C(F)(F)F)c1	i	i	74	i	i
CCN1CCc2nc(NC(=O)CC(c3ccccc3)c3ccccc3)sc2C1	i	i	55.5	i	i
COc1ccc(S(=O)(=O)NCC(c2cccnc2)N2CCN(c3ccccc3)CC2)cc1C (stereo not given)	i	i	97	i	i
COc1cc(C2C(Oc3ccccc3C)C(=O)N2Cc2ccc(F)cc2)cc(OC)c1OC (stereo not given)	i	i	99	i	i
Fc1ccccc1-c1ccc(/C=N/Nc2nc3ccccc3[nH]2)o1	i	i	97	i	i
COc1ccc(-c2sc(NC(C)=O)nc2-c2ccccc2)cc1	i	i	66	i	i
COc1cccc(NC(=O)c2cc([N+](=O)[O-])ccc2NC(=O)CNCC2CCCO2)c1 (stereo not given)	i	i	i	+	i
Cc1ccc(C(=S)N2CCN(Cc3ccccc3)CC2)s1	i	i	i	i	i
